Results: ChEMBL document CHEMBL1961873, “Compounds: GSK PKIS; Assays: Nanosyn kinase panel” (2012)

Legend:
[1] = molecular target: Sphingosine kinase 1 (Homo sapiens) (UniProt Q9NYA1); settings: at 1 µM;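 note: mean SPHK1 inhibition value reported from the GSK PKIS kinase panel screen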
[2] = molecular target: T1, Sphingosine kinase 2 (Homo sapiens) (UniProt Q9NRA0); settings: at 0.1 µM
T1 sequence (whole entry): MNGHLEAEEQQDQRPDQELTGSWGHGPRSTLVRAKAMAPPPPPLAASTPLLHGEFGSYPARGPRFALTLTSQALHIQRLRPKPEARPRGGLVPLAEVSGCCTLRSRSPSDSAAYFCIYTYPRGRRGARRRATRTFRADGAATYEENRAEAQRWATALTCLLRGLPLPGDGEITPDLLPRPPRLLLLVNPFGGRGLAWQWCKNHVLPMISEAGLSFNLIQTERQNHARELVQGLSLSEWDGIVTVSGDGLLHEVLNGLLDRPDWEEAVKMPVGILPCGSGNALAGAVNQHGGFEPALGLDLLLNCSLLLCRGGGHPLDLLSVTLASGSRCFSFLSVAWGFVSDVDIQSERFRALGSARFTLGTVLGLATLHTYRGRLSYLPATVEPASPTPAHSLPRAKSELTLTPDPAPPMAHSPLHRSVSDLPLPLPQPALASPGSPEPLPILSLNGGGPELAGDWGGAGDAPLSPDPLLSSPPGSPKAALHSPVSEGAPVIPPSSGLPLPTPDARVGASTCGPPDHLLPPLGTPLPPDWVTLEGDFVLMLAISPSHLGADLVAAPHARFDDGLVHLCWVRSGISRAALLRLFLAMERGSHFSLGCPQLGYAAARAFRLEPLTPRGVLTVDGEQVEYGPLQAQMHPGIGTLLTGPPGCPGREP

[3] = molecular target: Casein kinase II subunit alpha (Homo sapiens) (UniProt P68400); settings: at 0.1 µM
[4] = molecular target: Casein kinase II subunit alpha (Homo sapiens) (UniProt P68400); settings: at 1 µM
[5] = molecular target: T2, Inhibitor of nuclear factor kappa-B kinase subunit alpha (Homo sapiens) (UniProt O15111); settings: at 0.1 µM
T2 sequence (whole entry): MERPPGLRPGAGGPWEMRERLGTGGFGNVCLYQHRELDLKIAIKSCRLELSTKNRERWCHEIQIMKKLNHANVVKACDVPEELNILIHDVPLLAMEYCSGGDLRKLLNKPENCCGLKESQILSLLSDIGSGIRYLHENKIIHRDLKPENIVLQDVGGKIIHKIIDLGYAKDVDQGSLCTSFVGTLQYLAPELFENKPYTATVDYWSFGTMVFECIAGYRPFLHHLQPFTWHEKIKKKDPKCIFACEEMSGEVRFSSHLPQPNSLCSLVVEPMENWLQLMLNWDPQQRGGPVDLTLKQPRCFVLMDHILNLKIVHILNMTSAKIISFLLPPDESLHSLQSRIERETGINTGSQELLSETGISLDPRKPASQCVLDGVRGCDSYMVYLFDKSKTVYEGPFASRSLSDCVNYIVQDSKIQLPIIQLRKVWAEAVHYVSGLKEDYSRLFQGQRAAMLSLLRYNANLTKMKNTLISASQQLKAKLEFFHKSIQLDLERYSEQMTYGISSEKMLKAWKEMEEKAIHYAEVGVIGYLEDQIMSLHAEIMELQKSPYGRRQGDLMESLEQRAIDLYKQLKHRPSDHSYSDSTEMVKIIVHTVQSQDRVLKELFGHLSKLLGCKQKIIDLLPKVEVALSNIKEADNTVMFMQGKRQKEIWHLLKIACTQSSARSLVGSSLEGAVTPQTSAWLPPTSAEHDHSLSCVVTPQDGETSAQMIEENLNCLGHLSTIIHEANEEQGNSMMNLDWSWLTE

[6] = molecular target: T2, Inhibitor of nuclear factor kappa-B kinase subunit alpha (Homo sapiens); settings: at 1 µM
[7] = molecular target: T3, Inhibitor of nuclear factor kappa-B kinase subunit beta (Homo sapiens) (UniProt O14920); settings: at 0.1 µM
T3 sequence (whole entry): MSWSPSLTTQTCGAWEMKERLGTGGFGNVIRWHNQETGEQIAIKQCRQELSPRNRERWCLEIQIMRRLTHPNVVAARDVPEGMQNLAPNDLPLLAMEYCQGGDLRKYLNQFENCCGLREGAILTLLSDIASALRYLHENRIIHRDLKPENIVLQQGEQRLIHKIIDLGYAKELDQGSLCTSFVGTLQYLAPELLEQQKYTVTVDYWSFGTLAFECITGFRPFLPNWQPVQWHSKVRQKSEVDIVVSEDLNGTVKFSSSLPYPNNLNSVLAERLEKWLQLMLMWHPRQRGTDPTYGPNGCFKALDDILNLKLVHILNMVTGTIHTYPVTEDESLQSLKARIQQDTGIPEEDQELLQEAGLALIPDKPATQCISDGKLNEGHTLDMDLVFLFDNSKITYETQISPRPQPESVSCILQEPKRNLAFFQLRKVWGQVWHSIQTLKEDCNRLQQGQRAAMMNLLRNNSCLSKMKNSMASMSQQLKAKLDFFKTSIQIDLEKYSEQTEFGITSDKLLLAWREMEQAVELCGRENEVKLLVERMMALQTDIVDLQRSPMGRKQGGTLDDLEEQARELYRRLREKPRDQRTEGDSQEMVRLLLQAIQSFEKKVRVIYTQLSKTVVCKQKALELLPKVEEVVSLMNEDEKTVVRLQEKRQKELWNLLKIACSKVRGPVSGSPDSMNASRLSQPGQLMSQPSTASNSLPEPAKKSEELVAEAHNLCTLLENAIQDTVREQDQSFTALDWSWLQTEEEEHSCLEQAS

[8] = molecular target: T3, Inhibitor of nuclear factor kappa-B kinase subunit beta (Homo sapiens); settings: at 1 µM
[9] = molecular target: T4, Inhibitor of nuclear factor kappa-B kinase subunit epsilon (Homo sapiens) (UniProt Q14164); settings: at 0.1 µM
T4 sequence (whole entry): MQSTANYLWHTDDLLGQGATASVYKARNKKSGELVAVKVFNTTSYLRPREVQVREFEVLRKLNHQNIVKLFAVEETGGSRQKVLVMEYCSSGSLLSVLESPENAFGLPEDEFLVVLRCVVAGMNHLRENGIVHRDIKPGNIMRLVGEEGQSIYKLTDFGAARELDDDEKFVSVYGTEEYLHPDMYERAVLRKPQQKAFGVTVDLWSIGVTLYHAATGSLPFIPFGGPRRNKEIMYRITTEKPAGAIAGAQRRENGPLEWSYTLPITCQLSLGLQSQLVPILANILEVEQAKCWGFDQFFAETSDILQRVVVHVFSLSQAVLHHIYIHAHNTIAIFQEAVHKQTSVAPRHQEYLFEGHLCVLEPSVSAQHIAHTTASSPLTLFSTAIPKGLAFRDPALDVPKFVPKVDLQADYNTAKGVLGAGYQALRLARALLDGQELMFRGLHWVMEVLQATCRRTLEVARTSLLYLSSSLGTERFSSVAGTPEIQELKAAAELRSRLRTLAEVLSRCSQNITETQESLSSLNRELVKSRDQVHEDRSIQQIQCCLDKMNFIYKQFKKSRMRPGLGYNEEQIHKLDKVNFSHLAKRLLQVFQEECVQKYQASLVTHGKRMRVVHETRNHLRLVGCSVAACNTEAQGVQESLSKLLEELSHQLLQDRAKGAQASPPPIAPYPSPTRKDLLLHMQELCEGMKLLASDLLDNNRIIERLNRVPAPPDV

[10] = molecular target: T4, Inhibitor of nuclear factor kappa-B kinase subunit epsilon (Homo sapiens); settings: at 1 µM
[11] = molecular target: T5, Serine/threonine-protein kinase Nek1 (Homo sapiens) (UniProt Q96PY6); settings: at 0.1 µM
T5 sequence (whole entry): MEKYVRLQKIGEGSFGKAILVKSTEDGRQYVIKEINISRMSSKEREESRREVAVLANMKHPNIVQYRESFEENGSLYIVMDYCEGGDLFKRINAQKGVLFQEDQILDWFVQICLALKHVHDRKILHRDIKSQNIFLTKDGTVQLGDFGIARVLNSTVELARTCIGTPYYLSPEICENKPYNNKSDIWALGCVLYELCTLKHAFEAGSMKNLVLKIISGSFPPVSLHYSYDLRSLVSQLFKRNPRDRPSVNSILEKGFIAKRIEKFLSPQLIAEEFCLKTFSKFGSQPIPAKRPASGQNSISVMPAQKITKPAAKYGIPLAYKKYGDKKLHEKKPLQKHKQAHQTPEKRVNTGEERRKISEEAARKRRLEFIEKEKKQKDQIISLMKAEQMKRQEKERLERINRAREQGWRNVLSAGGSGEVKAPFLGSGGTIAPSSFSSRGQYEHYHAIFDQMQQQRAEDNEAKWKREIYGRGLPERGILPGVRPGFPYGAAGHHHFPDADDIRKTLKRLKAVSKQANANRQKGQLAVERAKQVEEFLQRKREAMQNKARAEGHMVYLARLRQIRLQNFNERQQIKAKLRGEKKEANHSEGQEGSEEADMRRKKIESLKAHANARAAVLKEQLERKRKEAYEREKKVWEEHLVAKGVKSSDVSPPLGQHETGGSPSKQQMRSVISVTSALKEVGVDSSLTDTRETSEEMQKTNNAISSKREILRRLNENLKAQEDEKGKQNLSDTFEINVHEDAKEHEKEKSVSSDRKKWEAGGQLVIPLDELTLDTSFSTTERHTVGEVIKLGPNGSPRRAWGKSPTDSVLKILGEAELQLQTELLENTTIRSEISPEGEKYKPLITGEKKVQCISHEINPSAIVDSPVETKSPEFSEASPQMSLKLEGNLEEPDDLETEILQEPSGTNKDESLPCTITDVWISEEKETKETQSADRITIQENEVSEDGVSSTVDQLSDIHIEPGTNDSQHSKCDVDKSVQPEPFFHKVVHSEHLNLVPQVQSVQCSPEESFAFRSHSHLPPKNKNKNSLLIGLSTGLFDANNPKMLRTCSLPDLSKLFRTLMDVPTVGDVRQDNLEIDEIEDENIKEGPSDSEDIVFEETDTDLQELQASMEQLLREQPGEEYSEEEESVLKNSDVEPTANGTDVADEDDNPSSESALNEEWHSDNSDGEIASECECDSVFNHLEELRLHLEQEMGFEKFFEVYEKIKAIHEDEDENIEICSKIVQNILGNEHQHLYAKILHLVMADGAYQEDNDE

[12] = molecular target: T5, Serine/threonine-protein kinase Nek1 (Homo sapiens); settings: at 1 µM
[13] = molecular target: T6, Serine/threonine-protein kinase Nek2 (Homo sapiens) (UniProt P51955); settings: at 0.1 µM
T6 sequence (whole entry): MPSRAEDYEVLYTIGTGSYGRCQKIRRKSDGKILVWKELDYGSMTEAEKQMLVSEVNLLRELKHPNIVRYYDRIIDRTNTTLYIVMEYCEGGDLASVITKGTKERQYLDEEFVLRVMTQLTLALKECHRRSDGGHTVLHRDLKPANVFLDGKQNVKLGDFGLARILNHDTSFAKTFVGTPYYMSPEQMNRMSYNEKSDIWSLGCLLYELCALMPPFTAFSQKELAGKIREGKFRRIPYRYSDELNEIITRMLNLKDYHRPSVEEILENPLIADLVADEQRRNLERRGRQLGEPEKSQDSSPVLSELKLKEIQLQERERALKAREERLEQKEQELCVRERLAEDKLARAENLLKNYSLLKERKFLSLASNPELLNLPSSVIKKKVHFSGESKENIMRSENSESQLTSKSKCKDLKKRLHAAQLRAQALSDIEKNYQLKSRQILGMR

[14] = molecular target: T6, Serine/threonine-protein kinase Nek2 (Homo sapiens); settings: at 1 µM
[15] = molecular target: Serine/threonine-protein kinase Nek6 (Homo sapiens) (UniProt Q9HC98); settings: at 0.1 µM
[16] = molecular target: Serine/threonine-protein kinase Nek6 (Homo sapiens) (UniProt Q9HC98); settings: at 1 µM
[17] = molecular target: Serine/threonine-protein kinase Nek7 (Homo sapiens) (UniProt Q8TDX7); settings: at 0.1 µM
[18] = molecular target: Serine/threonine-protein kinase Nek7 (Homo sapiens) (UniProt Q8TDX7); settings: at 1 µM
[19] = molecular target: T7, Serine/threonine-protein kinase Nek9 (Homo sapiens) (UniProt Q8TD19); settings: at 0.1 µM;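 note: reported value is the mean percent inhibition of NEK9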
T7 sequence (whole entry): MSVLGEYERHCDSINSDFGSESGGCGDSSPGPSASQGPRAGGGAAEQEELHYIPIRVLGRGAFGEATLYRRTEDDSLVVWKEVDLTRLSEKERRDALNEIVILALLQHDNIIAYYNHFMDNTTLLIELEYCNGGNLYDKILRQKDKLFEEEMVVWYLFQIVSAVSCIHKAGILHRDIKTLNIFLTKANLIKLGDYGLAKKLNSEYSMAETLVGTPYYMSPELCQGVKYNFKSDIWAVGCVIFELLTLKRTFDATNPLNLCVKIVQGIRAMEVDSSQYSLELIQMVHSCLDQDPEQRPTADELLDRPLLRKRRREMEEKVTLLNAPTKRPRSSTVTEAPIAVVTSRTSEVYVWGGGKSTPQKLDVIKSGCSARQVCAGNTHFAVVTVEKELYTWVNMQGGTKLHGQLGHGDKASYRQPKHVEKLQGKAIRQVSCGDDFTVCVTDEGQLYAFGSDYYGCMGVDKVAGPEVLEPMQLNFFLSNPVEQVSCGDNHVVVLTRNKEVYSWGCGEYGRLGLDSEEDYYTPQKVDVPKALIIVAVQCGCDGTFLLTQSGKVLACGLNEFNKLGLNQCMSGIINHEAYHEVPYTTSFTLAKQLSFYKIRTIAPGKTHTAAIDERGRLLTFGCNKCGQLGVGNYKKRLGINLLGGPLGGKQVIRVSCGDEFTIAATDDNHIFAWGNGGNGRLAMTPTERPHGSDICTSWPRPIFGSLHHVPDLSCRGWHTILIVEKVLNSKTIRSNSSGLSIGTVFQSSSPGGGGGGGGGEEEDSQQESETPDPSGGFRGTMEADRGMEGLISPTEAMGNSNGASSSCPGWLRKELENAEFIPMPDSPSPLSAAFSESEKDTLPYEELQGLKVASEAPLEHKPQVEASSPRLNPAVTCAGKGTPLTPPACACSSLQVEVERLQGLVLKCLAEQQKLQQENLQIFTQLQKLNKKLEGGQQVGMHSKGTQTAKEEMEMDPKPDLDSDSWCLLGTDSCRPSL

[20] = molecular target: T1, Sphingosine kinase 2 (Homo sapiens); settings: at 1 µM

Sequence of Casein kinase II subunit alpha (Homo sapiens) (P68400 whole entry, looked up): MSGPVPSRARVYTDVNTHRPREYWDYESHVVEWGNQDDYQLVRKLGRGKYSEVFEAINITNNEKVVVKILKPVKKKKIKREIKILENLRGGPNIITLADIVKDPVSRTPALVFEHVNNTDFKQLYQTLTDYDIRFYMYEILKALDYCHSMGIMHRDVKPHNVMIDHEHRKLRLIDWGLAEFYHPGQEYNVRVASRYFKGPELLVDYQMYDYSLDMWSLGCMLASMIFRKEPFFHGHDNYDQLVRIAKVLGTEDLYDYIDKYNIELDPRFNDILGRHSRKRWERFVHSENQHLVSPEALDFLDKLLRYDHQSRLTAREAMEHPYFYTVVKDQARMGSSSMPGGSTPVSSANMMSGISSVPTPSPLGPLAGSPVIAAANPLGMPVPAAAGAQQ
Sequence of Serine/threonine-protein kinase Nek7 (Homo sapiens) (Q8TDX7 whole entry, looked up): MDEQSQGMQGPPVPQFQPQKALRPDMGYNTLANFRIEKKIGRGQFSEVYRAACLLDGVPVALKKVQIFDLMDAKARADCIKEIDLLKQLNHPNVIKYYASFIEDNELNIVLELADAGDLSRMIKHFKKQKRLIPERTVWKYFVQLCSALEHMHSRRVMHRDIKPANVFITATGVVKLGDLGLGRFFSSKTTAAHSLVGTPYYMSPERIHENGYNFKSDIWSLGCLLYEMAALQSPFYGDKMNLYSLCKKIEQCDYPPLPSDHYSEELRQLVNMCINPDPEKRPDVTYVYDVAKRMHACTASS
Sequence of Serine/threonine-protein kinase Nek6 (Homo sapiens) (Q9HC98 whole entry): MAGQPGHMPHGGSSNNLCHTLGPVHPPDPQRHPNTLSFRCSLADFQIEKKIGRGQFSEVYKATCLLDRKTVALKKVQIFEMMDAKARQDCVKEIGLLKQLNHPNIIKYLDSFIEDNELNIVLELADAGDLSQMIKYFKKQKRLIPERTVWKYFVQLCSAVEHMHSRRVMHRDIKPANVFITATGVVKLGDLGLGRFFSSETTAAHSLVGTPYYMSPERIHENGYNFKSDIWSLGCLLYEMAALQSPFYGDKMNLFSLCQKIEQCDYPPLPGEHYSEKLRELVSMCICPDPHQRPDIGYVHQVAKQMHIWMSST
Sequence of Sphingosine kinase 1 (Homo sapiens) (Q9NYA1 whole entry): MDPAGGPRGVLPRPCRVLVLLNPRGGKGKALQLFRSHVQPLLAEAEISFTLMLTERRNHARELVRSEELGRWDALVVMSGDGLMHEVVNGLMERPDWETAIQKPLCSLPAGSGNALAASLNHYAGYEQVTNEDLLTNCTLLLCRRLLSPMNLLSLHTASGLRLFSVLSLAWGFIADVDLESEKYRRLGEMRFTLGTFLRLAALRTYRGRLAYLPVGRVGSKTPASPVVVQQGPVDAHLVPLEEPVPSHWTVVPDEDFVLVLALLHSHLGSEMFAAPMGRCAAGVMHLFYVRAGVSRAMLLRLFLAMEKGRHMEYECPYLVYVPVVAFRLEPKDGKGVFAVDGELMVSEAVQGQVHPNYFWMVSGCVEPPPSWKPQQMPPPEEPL

Structure (SMILES) | inhibition [1] | inhibition [2] | inhibition [3] | inhibition [4] | inhibition [5] | inhibition [6] | inhibition [7] | inhibition [8] | inhibition [9] | inhibition [10] | inhibition [11] | inhibition [12] | inhibition [13] | inhibition [14] | inhibition [15] | inhibition [16] | inhibition [17] | inhibition [18] | inhibition [19] | inhibition [20]
[O-][S+]1CCN(Cc2ccc(-c3ccc4ncnc(Nc5ccc(OCc6ccccc6)c(F)c5)c4c3)o2)CC1 | -3.44% | 0.02% | -1.48% | 1.56% | 1.7% | 1.1% | 4.51% | -0.14% | 3.11% | 1.45% | 1.95% | 2.41% | 3.45% | 3.23% | 1.87% | -0.69% | 2.33% | 2.07% | 5.9% | –
COC(=O)Nc1nc2cc(Oc3cccc(NC(=O)Nc4cc(C(F)(F)F)ccc4F)c3)ccc2[nH]1 | 2.3% | 0% | -0.44% | -0.84% | -3.67% | 4.99% | 0.52% | 1.91% | 1.54% | 0.25% | -0.22% | 2.32% | 0.79% | 0.72% | 1.5% | 0.11% | 2.69% | 1.59% | -4.74% | 0.65%
